Experimental data reported in the supplement of paper PMC10849652.
Targets with a hit are over-represented here; the source holds about 7,900 in all. About 0.6% of all pairs of compound and target were hits. Values without a mark were called inactive.

Legend:
Test in all cases: log2 fold change, soluble protein after heating vs DMSO (PISA); higher = thermal stabilisation; K562 cells, 10 uM, 30 min; active = over 0.2 and 3.5 SD of the protein, either way, in both replicates (recomputed)
[1] = compound: C#Cc1cccc(Nc2ncnc3cc(OCCOC)c(OCCOC)cc23)c1 [erlotinib]
In short: (§1)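 Thermal stability values are relative to control samples and come from duplicates. They are expressed as log2 fold changes. For measurement, K562 cells (2×10^6 cells/mL) received 10 μM compound for 30 min, and aliquots were heated for 3 min over 48°C-58°C, pooled, and extracted at 4°C in PBS with 0.5% NP-40. Soluble protein, the supernatant after 21,000xg for 90 min, was quantified by TMTpro 16plex LC-MS/MS with equalised channel sums.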

[2] = compound: C/C(=N\NC(=O)C1=CC(=CC=C1)S(=O)(=O)N2CCOCC2)/C3=C(C=CC(=C3)Cl)O
In short: as §1

[3] = compound: C1=CC(=C(C=C1Cl)C2=NC3=NC=CN=C3C(=N2)NC4=CC=NC=C4)F
In short: as §1

[4] = compound: C1=CC(=CC=C1C2=NC3=C(N2)C=C(C=C3)C(=O)N)OC4=CC=C(C=C4)Cl
In short: as §1

[5] = compound: C1=CC2=C(C=CC(=C2)/C=C\3/C(=O)NC(=NCC4=CC=CS4)S3)N=C1
In short: as §1

[6] = compound: C1=CC2=NC=CN=C2C=C1/C=C/3\C(=O)NC(=O)S3
In short: as §1

[7] = compound: C1=CC=C(C=C1)C2=NC(=C(N2)C3=CC=NC=C3)C4=CC(=C(C=C4)Cl)O
In short: as §1

[8] = compound: C1=CC=C2C(=C1)C3=NNC4=CC=CC(=C43)C2=O
In short: as §1

[9] = compound: C1CCN(C1)C(=O)NC2=CC=CC(=C2)NC3=NC=C(C(=N3)NCCC4=CN=CN4)Br
In short: as §1

[10] = compound: C1CN(CCC1(CC2=CC=C(C=C2)Cl)N)C3=NC=NC4=C3C=CN4
In short: as §1

Chain of UniProt O95372 (O95372 whole entry, looked up): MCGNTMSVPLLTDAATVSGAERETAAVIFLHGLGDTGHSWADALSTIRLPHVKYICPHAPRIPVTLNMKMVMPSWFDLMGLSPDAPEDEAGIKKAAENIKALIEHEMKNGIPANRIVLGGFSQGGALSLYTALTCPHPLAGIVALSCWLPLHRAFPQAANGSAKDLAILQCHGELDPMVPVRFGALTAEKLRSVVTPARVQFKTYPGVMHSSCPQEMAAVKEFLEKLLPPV
Chain of UniProt P48449 (P48449 whole entry, looked up): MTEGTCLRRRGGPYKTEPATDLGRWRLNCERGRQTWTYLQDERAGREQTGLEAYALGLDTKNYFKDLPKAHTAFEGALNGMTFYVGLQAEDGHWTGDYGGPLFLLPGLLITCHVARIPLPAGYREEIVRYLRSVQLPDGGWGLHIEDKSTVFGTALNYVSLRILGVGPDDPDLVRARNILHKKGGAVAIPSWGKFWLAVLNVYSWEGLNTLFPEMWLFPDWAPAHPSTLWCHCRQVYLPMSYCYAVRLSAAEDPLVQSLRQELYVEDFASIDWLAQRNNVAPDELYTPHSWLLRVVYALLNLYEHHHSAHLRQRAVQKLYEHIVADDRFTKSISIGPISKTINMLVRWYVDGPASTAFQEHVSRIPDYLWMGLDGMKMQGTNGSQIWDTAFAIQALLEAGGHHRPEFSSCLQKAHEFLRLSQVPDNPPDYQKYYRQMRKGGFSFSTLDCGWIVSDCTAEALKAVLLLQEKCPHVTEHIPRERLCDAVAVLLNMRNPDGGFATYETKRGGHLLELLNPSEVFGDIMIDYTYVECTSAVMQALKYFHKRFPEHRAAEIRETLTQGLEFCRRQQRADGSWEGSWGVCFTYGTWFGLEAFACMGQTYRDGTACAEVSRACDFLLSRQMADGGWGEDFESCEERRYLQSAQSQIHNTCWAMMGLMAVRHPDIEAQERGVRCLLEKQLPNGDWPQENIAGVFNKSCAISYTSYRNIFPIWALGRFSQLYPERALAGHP
Chain of UniProt Q13257 (Q13257 whole entry, looked up): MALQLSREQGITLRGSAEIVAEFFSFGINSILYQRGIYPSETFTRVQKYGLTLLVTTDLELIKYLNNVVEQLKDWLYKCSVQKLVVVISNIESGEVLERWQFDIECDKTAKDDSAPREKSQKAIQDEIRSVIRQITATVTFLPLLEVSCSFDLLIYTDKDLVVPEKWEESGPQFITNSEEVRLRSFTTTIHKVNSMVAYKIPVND
Chain of UniProt Q13418 (Q13418 whole entry, looked up): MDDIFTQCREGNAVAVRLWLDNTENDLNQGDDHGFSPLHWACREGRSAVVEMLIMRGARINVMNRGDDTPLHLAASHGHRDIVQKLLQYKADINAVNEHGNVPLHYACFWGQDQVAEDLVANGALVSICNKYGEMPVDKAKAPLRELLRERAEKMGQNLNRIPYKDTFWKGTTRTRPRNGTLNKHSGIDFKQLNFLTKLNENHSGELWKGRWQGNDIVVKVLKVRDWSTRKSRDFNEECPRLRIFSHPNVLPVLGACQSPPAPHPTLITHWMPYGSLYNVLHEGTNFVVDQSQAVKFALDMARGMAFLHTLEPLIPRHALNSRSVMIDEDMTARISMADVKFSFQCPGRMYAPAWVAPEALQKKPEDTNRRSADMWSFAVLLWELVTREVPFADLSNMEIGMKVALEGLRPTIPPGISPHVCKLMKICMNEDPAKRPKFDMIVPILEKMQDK
Chain of UniProt Q9H3F6 (Q9H3F6 whole entry, looked up): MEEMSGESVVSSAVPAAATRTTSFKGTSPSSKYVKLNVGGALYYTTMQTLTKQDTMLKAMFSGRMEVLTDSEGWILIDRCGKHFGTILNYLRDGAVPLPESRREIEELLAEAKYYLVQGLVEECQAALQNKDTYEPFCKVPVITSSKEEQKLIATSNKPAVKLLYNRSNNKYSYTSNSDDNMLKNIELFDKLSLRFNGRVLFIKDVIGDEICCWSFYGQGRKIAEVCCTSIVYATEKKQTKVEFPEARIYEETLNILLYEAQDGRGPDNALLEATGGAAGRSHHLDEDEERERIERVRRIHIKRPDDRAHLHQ
Chain of UniProt O60333 (O60333 whole entry, looked up): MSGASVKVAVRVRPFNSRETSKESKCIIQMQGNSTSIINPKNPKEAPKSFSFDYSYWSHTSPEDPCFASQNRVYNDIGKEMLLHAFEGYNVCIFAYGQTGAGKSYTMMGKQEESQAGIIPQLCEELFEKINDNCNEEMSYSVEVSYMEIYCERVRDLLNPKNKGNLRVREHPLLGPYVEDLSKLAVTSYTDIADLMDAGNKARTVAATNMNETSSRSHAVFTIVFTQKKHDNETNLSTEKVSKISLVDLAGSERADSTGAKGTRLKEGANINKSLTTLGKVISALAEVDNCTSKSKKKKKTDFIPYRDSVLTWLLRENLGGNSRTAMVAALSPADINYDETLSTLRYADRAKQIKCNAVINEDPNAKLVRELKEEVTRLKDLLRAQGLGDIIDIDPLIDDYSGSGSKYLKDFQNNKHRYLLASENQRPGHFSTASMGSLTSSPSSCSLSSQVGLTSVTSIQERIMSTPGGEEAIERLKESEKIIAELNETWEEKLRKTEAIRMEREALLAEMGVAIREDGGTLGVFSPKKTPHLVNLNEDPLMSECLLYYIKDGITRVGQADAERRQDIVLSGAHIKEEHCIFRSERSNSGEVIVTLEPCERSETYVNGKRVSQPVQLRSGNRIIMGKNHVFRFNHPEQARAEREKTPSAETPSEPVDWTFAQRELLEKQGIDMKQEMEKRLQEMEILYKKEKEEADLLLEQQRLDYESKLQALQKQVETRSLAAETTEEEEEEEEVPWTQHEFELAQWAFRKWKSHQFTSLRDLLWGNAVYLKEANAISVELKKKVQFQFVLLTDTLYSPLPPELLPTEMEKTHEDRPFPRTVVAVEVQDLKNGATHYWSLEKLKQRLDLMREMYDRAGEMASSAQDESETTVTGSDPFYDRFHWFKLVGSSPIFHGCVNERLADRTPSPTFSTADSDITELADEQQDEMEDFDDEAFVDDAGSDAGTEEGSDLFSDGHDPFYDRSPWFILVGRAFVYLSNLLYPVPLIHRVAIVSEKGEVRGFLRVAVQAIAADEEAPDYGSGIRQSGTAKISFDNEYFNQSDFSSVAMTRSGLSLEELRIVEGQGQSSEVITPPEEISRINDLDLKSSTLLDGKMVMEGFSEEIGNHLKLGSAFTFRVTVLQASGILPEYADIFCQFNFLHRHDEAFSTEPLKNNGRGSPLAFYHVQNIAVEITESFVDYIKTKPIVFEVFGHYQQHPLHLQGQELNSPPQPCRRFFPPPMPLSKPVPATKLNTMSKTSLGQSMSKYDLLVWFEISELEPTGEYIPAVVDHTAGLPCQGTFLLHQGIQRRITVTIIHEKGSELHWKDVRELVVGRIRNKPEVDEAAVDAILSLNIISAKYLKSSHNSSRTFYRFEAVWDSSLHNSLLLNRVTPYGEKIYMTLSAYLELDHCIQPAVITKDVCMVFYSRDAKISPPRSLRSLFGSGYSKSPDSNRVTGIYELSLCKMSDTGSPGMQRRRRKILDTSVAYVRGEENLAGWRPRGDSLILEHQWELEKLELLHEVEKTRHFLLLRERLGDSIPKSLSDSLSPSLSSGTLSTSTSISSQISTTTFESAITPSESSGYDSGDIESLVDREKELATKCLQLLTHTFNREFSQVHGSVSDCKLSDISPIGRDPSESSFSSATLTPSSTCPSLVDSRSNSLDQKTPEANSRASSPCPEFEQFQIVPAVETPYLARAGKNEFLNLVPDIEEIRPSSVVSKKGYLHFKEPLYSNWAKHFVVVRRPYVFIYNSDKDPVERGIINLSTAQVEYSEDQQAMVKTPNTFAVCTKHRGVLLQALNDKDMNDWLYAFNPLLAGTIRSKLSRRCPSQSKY
Chain of UniProt O95140 (O95140 whole entry, looked up): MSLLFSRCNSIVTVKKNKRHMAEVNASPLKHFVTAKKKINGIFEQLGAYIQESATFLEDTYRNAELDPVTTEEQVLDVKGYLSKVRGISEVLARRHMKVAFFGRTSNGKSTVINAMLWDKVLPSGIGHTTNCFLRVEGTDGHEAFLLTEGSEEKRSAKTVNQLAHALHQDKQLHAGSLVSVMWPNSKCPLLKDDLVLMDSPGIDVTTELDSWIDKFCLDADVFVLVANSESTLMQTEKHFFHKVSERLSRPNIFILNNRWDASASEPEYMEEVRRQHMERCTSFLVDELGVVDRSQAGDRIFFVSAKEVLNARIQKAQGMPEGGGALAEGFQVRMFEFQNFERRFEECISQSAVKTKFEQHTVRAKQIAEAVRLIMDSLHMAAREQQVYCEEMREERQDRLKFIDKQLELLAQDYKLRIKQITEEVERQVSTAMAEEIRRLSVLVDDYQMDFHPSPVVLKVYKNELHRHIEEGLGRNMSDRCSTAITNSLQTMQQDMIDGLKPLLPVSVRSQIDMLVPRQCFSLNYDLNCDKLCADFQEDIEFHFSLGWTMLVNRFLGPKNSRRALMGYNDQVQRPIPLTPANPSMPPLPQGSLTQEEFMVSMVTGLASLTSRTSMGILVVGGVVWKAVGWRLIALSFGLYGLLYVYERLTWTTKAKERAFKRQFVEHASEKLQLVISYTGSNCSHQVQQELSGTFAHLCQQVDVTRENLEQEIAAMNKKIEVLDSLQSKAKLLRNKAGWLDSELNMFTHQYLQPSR
Chain of UniProt Q96AQ8 (Q96AQ8 whole entry, looked up): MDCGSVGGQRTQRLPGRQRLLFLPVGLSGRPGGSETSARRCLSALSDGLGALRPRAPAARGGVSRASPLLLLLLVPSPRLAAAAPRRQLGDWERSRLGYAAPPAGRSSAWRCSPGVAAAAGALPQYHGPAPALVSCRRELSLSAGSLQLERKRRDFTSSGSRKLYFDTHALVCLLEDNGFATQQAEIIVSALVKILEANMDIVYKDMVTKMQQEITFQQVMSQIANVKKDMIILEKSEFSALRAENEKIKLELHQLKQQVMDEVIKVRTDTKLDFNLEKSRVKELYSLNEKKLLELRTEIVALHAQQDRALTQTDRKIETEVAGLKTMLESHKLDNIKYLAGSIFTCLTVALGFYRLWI

Target | log2 fold change [1] | log2 fold change [2] | log2 fold change [3] | log2 fold change [4] | log2 fold change [5] | log2 fold change [6] | log2 fold change [7] | log2 fold change [8] | log2 fold change [9] | log2 fold change [10]
MFN2 (UniProt O95140) | 0.027 | 0.049 | 0.007 | -0.001 | 0.026 | 0.008 | 0.041 | -0.003 | -0.016 | -0.019
IGFBP4 (UniProt P22692) | -0.03 | -0.14 | 0.023 | 0.093 | -0.124 | 0.178 | -0.051 | -0.217 | 0.108 | 0.076
MED16 (UniProt Q9Y2X0) | -0.019 | -0.085 | 0.065 | -0.038 | 0.038 | 0.051 | -0.067 | -0.155 | 0.034 | -0.046
MAD2L1 (UniProt Q13257) | -0.01 | 0.056 | 0.029 | -0.052 | 0.033 | 0.056 | -0.009 | 0.007 | 0.01 | -0.032
KCTD10 (UniProt Q9H3F6) | -0.041 | 0.159 | -0.051 | 0.014 | -0.021 | 0.049 | -0.171 | 0.045 | -0.027 | -0.055
KPNA4 (UniProt O00629) | 0.016 | 0.023 | 0.037 | 0.023 | 0.005 | 0.03 | 0.027 | -0.024 | 0.003 | 0.003
MAP4 (UniProt E7EVA0) | 0 | -0.093 | -0.219 | 0.063 | -0.087 | 0.058 | -0.086 | -0.003 | 0.034 | -0.053
LMNB2 (UniProt Q03252) | 0.027 | 0.062 | 0.001 | 0.025 | -0.042 | 0.099 | -0.066 | -0.186 | -0.167 | 0.001
LYPLA2 (UniProt O95372) | -0.008 | 0.021 | 0.345 (active) | -0.01 | 0.081 | 0.097 | 0.14 | -0.016 | -0.084 | -0.122
LRPPRC (UniProt P42704) | 0.265 | 0.526 | 0.002 | -0.255 | 0.204 | -0.148 | 0.185 | -0.223 | -0.133 | -0.197
ILK (UniProt Q13418) | 0 | -0.119 | -0.086 | 0.016 | 0.091 | 0.002 | -0.056 | -0.056 | 0.068 | 0.008
MIEF1 (UniProt Q9NQG6) | 0.009 | 0.03 | 0.104 | 0.021 | 0.072 | 0.001 | 0.025 | -0.027 | -0.028 | -0.021
ITM2B (UniProt Q9Y287) | 0.099 | -0.012 | -0.122 | 0.041 | 0 | 0.042 | 0.068 | -0.12 | -0.066 | 0.027
IGFBP2 (UniProt P18065) | -0.074 | -0.023 | -0.146 | 0.3 | 0.054 | 0.03 | 0.09 | -0.209 | 0.065 | 0.039
IMMT isoform 2 (UniProt Q16891) | -0.057 | 0.043 | 0.051 | -0.022 | -0.07 | -0.021 | -0.026 | 0.021 | 0.007 | 0.047
MAP2K3 isoform 3 (UniProt P46734) | -0.011 | 0.05 | 0.002 | 0.009 | 0.036 | 0.017 | 0.046 | -0.057 | 0.016 | -0.006
LIMA1 isoform 4 (UniProt Q9UHB6) | -0.015 | -0.062 | -0.039 | 0.069 | 0.038 | -0.015 | 0.022 | 0.054 | 0 | -0.039
ILRUN (UniProt Q9H6K1) | -0.009 | 0.069 | -0.033 | 0.027 | 0.075 | 0.043 | -0.06 | -0.063 | 0.028 | 0.041
INTS7 (UniProt Q9NVH2) | 0.39 | 0.067 | -0.016 | 0.046 | -0.175 | 0.036 | -0.081 | 0.022 | -0.091 | -0.009
KDM5D isoform 3 (UniProt Q9BY66) | -0.036 | -0.142 | 0.067 | -0.147 | 0.121 | -0.034 | -0.005 | 0.026 | 0.035 | 0.022
KEAP1 (UniProt Q14145) | -0.015 | -0.031 | 0.025 | -0.021 | 0.025 | 0.159 | -0.098 | 0.023 | -0.045 | -0.034
KDM1A isoform 2 (UniProt O60341) | 0.059 | 0.039 | 0.006 | -0.028 | 0.075 | -0.015 | 0.059 | -0.026 | -0.03 | -0.069
ITIH4 (UniProt Q14624) | -0.026 | -0.072 | 0.029 | 0.091 | 0.143 | -0.039 | 0.061 | -0.06 | -0.009 | 0.079
MAPKAPK5 (UniProt Q8IW41) | 0.249 (active) | -0.249 | 0.024 | -0.087 | 0.019 | 0.052 | 0.043 | 0.025 | -0.033 | 0.012
MEPCE (UniProt Q7L2J0) | 0.063 | 0.064 | -0.022 | -0.002 | 0.039 | -0.01 | 0.103 | 0.024 | -0.049 | -0.047
KNTC1 (UniProt P50748) | 0.102 | 0.068 | 0.029 | -0.039 | 0.019 | 0.034 | -0.065 | -0.012 | 0.001 | -0.004
LSS (UniProt P48449) | 0.293 | 0.073 | -0.029 | 0.051 | 0.128 | 0.069 | -0.005 | 0.081 | 0.005 | 0.089
KLHL18 (UniProt O94889) | -0.011 | 0 | 0.12 | 0.022 | 0.031 | -0.02 | -0.042 | -0.085 | -0.042 | -0.026
KIF1B isoform 4 (UniProt O60333) | 0.031 | 0.095 | 0.042 | -0.059 | 0.002 | 0.018 | -0.092 | 0.078 | -0.02 | -0.091
MCUR1 (UniProt Q96AQ8) | -0.012 | -0.03 | 0.055 | 0.003 | 0.053 | -0.006 | 0.102 | 0.005 | -0.023 | 0.063
